# Measurements: article PMC8384837, “Expanding the binding specificity for RNA recognition by a PUF domain”
# What was measured:
# Assay in all cases: yeast three-hybrid, YBZ-1, SC-Leu-His + 0.5 mM 3-AT, 4 days
# Details in all cases: tags: N-Gal4 AD-HA kept; label: inside an RPR1-promoter hybrid RNA with tandem MS2 sites; ssRNA
# PUM1 PUF domain R5-HRM = PUM1 PUF domain R5-HRM (Homo sapiens, UniProt Q14671 828-1176, C1007H;Q1011M)
# In short: (§1)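 The interaction score is the logarithmic change in variant frequency from input to selection. It uses log2, with a pseudocount of 1 for absent variants, and frequencies came from PCR-amplified, Illumina-sequenced repeat regions. The libraries were Pumilio-1 PUF domains randomized at the three base-contacting residues per repeat, co-expressed with matching RNA elements in strain YBZ-1 (LexA–MS2 coat fusion, HIS3 reporter). Plating lasted four days on SC-Leu (input) or SC-Leu-His + 0.5 mM 3-AT (selection).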
# PUM1 PUF domain R5-KFT = PUM1 PUF domain R5-KFT (Homo sapiens, UniProt Q14671 828-1176, C1007K;R1008F;Q1011T)
# In short: as §1
# PUM1 PUF domain R3-RTR = PUM1 PUF domain R3-RTR (Homo sapiens, UniProt Q14671 828-1176, C935R;R936T;Q939R)
# In short: as §1
# PUM1 PUF domain R1-TVE = PUM1 PUF domain R1-TVE (Homo sapiens, UniProt Q14671 828-1176, S863T;R864V;Q867E)
# In short: as §1
# Chain of PUM1 PUF domain R5-KFT (Q14671 828-1176 C1007K/R1008F/Q1011T): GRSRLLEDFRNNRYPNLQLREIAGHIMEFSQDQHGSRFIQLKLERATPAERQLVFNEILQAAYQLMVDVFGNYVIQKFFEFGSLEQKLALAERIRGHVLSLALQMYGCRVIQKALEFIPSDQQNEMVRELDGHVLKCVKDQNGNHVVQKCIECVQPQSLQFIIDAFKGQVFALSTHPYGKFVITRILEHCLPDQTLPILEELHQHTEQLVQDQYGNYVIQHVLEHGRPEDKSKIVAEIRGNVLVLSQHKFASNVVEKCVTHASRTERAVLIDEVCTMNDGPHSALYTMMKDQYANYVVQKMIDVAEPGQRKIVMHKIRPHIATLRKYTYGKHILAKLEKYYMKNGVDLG
# Chain of PUM1 PUF domain R5-HRM (Q14671 828-1176 C1007H/Q1011M): as the sequence (Q14671 828-1176 C1007K/R1008F/Q1011T) above, with K180H, F181R, T184M counted along it
# Chain of PUM1 PUF domain R1-TVE (Q14671 828-1176 S863T/R864V/Q867E): as the sequence (Q14671 828-1176 C1007K/R1008F/Q1011T) above, with S36T, R37V, Q40E, K180C, F181R, T184Q counted along it
# Chain of PUM1 PUF domain R3-RTR (Q14671 828-1176 C935R/R936T/Q939R): as the sequence (Q14671 828-1176 C1007K/R1008F/Q1011T) above, with C108R, R109T, Q112R, K180C, F181R, T184Q counted along it
sequence,measurement,setting,value
GGCUAGAACUAGUGGAUCCCCCGGCGCCCGGCGGCUCGAGCCCGGGUAAGUGUCAAUAGUCUGCAUGCCGCCGGGCGCCAUGCCUGCAGGUCGACUCUAGAAAACAUG,binding signal,PUM1 PUF domain R5-HRM,1.79 log2 enrichment (interaction score)
same,binding signal,PUM1 PUF domain R5-KFT,5.09 log2 enrichment (interaction score)
GGCUAGAACUAGUGGAUCCCCCGGCGCCCGGCGGCUCGAGCCCGGGUAAGUGUAAUUAGUCUGCAUGCCGCCGGGCGCCAUGCCUGCAGGUCGACUCUAGAAAACAUG,binding signal,PUM1 PUF domain R3-RTR,4.46 log2 enrichment (interaction score)
GGCUAGAACUAGUGGAUCCCCCGGCGCCCGGCGGCUCGAGCCCGGGUAAGUGUAAAUGGUCUGCAUGCCGCCGGGCGCCAUGCCUGCAGGUCGACUCUAGAAAACAUG,binding signal,PUM1 PUF domain R1-TVE,2.57 log2 enrichment (interaction score)
